According to ChEMBL document CHEMBL3988442, “University of Dundee, Small-Polar-MMV Screening Library” (2021):
The campaign covered roughly 66,000 compounds. About 960 (1.5%) showed an effect of 50% or more. Shown is part of a subset that was picked to be rich in strong results.

System: Trypanosoma brucei
Assay: Trypanosoma brucei 72 hour study
Assay type: functional, organism-based
Design: scale not given: in the data most compounds retested in dose-response had high values

Row | Structure (SMILES) | Percent Effect (30 µM, 30.03 µM) | Percent Effect (30.3 µM, […])
1 | COc1cc(NC(=O)c2ccc(CN3CC[C@H](O)C3)cc2)cc(OC)c1 | – | 58.59%
2 | CNC(=O)NC(=O)CN1CCCC(Cc2ccccc2OC)C1 (stereo not drawn) | – | 26.83%
3 | Cc1ccc(CN2CC[C@H]3C[C@H](C(=O)N(C)C)O[C@H]3C2)cc1.O=C(O)C(F)(F)F | 45.02% | –
4 | Cc1ccccc1C(=O)N1CCOCC1CN(C)C.O=CO (stereo not drawn) | – | 13.8%
5 | CCN(CC)CCCNc1nccc(-c2cn(C)nc2C)n1 | – | 0.2363%
6 | CC(C)c1nnc2ccc(N3CCCC(C(=O)Nc4nccs4)C3)nn12 (stereo not drawn) | -31.38% | –
7 | CCC1(O)CCCN(c2ncnc3c2c(C)nn3C)C1 (stereo not drawn) | 27.55% | –
8 | CC(N)C(=O)N1CCC(Oc2cccc(C(F)(F)F)c2)CC1 (stereo not drawn) | – | 98.32%
9 | COc1cc(C)c(C)cc1S(=O)(=O)NCC(O)c1cccn1C (stereo not drawn) | – | 93.04%
10 | CO[C@H]1C[C@@H]2CN(C(=O)Cc3ccc(C)s3)C[C@@H]2C1 | – | 15.04%
11 | CC(=O)N1CCC(NC(=O)Cc2csc(C(C)(C)C)n2)CC1 | – | -5.92%
12 | CCc1c(C)nn2c(O)cc(C3CCN(C(=O)c4cnn(C)c4)C3)nc12 (stereo not drawn) | – | -13.28%
13 | CC(C)Oc1ncc(C(=O)N2CCC(CC(N)=O)CC2)cc1Cl | – | -51.28%
14 | O[C@@H]1CN(CC2=Cc3cc(Cl)ccc3OC2)CC[C@H]1N1CCCCCC1 | – | 78.41%
15 | Br.Cc1ccc(N(CC(=O)c2ccc(Br)cc2)C2=NCCCCC2)cc1 | 102.1% | –
16 | Cc1nn(C)cc1CNCc1ccc(N(C)C)cc1 | – | -17.42%
17 | CC(C)CC(=O)N1CC(=O)c2sc(NC3CCCCC3)nc2C1 | – | -18.82%
18 | O=C(O)C(F)(F)F.c1cncc(N2CCOCC3(CCCN(c4nncs4)C3)C2)c1 (stereo not drawn) | – | 1.277%
19 | N#Cc1cccc(CN2CC[C@@H]3[C@@H]2CC(=O)N3Cc2cccnc2)c1.O=C(O)C(F)(F)F.O=C(O)C(F)(F)F | -2.932% | –
20 | O=c1c(CN2CCCCCC2)coc(O)c1CN1CCCCCC1 | 14.22% | –
21 | COc1ccc(Cl)cc1C(C(=O)O)N1CCSCC1 (stereo not drawn) | – | -71.2%
22 | CCOc1ccc(CC(=O)N2CCN(c3nccn3CC)CC2)cc1.Cl | – | 9.034%
23 | FC(F)(F)c1cccc(OC2CCN(Cc3ncc[nH]3)CC2)c1 | -13.87% | –
24 | O=C(Nc1cccnc1)[C@H]1C[C@@H]2CN(Cc3ccc(F)cc3)C[C@H]1O2 | – | -89.84%

Row | Structure (SMILES) | Percent Effect (30 µM, 30.03 µM) | Percent Effect (30.3 µM, […])
25 | Cn1cc(-c2ncc(C(=O)NCCCn3ccccc3=O)s2)cn1 | 73.43% | –
26 | CC(C)(C)c1cnc(CN2CCC(CN3CCOCC3)CC2)o1 | – | 1.879%
27 | Cc1occc1C(=O)NCC(=O)N(C)CCCOc1ccccc1 | -44.45% | –
28 | O=C(NCC1CCCN(Cc2cccc3nonc23)C1)c1ccc[nH]1 (stereo not drawn) | -46.2% | –
29 | Oc1cc(CNCCCN2CCCC2)nc2ccc(F)cc12 | -52.8% | –
30 | COc1ccc(C2Nc3ccccc3C3=NCCCN32)cc1OC (stereo not drawn) | -8.154% | –
31 | Cl.c1cc(CNc2cnc(C3CCCN3)cn2)ccn1 (stereo not drawn) | – | -6.296%
32 | COCCO[C@H]1CCN(C(=O)NC2CC2)[C@H]1Cc1cnn(C)c1 | -38.19% | –
33 | Cc1cnc(CN(Cc2ccc(Cl)s2)C2CCN(C)C2)o1 (stereo not drawn) | -5.686% | –
34 | COc1ccccc1CNc1ncc(-c2cc(C)no2)c(C(C)C)n1 | – | -4.15%
35 | Cc1cc(SCC(=O)O)nc2nn(CC(F)F)c(C)c12 | – | -20.88%
36 | CCCOCCCNc1nccc(-c2cn(C)nc2C)n1 | 60.81% | –
37 | Cc1nc(-c2ccccc2)sc1C(=O)N(C1CC1)C1CC(=O)NC1=O (stereo not drawn) | 37.33% | –
38 | Cc1nc(N2CCCC(N3CCCC3)C2)c2cnn(C)c2n1 (stereo not drawn) | 50.19% | –
39 | COC(=O)C1CN(Cc2ccn(-c3ccc(F)cc3)n2)CCO1 (stereo not drawn) | -55.87% | –
40 | O=C(Cc1ccsc1)NCC1OCCc2cn(CC3CC3)nc21 (stereo not drawn) | 10.27% | –
41 | CNC(=O)c1ccc(C2CCCN(C(=O)c3sc(C)nc3C)C2)nc1 (stereo not drawn) | – | -1.908%
42 | Cc1nc(CN2CCCC(CCc3cccc(C(F)(F)F)c3)C2)co1 (stereo not drawn) | – | 40.44%
43 | CN1CCN(C(=O)C2CCCN(c3cccnn3)C2)CC1 (stereo not drawn) | – | 101%
44 | CC(C)NC(=O)Cn1ccc2c(Cl)cccc21 | -29.64% | –
45 | CCN(CC)Cc1cc(=O)n2c(n1)CN(C(=O)c1ccc[nH]1)CCC2 | – | 11.69%
46 | COc1ccc(OCCc2sc(C3(O)CCCNCC3)nc2C)cc1.Cl (stereo not drawn) | – | 34.01%
47 | Cc1cc(S(=O)(=O)NC(C)(C)CN)c(F)cc1F.Cl | -23.52% | –
48 | CC(C)(C)c1ccc(C(=O)C2CCCN(C(=O)CNS(C)(=O)=O)C2)cc1 (stereo not drawn) | – | -41.24%
